The values below come from PubChem BioAssay AID652115 (Broad Institute, 2013).

Where “and” joins values, the source holds several entries; their conditions need not be identical. Equal entries are not always repeated. Hit rate of the full screen: of about 330,000 compounds, about 3,800 (1.2%) were called active. The sample holds actives, similar compounds and a random draw of the others, so the mix is not that of the screen. No stated cut-off is given here; in the data, active means inhibition above about 15%; inconclusive means no clear call, values can overlap the other calls; inactive means below that. A structure can be active in one record and inactive in another.

Sequence of NAD-dependent protein deacylase sirtuin-5, mitochondrial (Homo sapiens) (Q9NXA8 whole entry, looked up): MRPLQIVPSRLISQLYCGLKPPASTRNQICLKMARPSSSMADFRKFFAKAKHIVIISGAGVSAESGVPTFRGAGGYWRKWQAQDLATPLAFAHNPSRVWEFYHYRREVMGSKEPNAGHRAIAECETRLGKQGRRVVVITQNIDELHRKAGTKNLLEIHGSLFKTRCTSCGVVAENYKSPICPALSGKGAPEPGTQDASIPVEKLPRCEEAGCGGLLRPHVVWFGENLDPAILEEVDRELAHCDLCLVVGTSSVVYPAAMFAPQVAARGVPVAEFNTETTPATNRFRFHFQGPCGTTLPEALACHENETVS

The experiment concerns the target NAD-dependent protein deacylase sirtuin-5, mitochondrial (Homo sapiens) (UniProt Q9NXA8). The experiment can be described thus: SIRT5 desuccinylase inhibitors, primary screen, biochemical, fluorescence imaging, single point, set 5 (AID 652115). Conditions: Purified SirT5, succinyl-peptide AMC, trypsin-coupled fluorescence; at 15 µM; stronger effect = higher value.
What is called inhibition is the drop in the measured response relative to a control, in per cent. With `COc1cccc(-c2cnc3c(c2)C(=O)N([C@H](C)CO)C[C@H](C)[C@@H](CN(C)Cc2ccc(C(=O)O)cc2)O3)c1`, the inhibition is -2.74% (inactive).
On to `Cc1ccc(S(=O)(=O)Nc2ccc3c(c2)C(=O)N([C@@H](C)CO)C[C@@H](C)[C@H](CN(C)Cc2ccc4c(c2)OCO4)OCCCC[C@@H](C)O3)cc1`, for which the inhibition is 4.41% (inactive).
For `C[C@H](CO)N1C[C@H](C)[C@@H](CN(C)S(=O)(=O)c2ccc(F)cc2)OCCCC[C@H](C)Oc2ccc(NC(=O)CCCN(C)C)cc2C1=O`, the inhibition is -2.49% (inactive).
As for `CCOC(=O)c1ccc(Nc2cc3ccccc3c(=O)[nH]2)cc1`, the inhibition is -0.372% (inactive).
Consider `CCC(=O)N1[C@H](C(=O)NC2CCC2)[C@@H](CO)[C@@H]2Cn3c(cccc3=O)[C@@H]21`, for which the inhibition was -8.06% (inactive).
For the compound `COc1ccccc1NC(=O)N[C@H]1C=C[C@H](CC(=O)N[C@@H](C)c2ccccc2)O[C@H]1CO`, the inhibition was -1.94% (inactive).
As to `CO[C@@H]1CN(C)C(=O)c2cc(NS(C)(=O)=O)ccc2OC[C@H](C)N(C(=O)C2CC2)C[C@@H]1C`, the inhibition is 1.74% (inactive).
Regarding `C[C@H]1CN([C@@H](C)CO)C(=O)c2cc(NC(=O)Nc3ccc4c(c3)OCO4)ccc2O[C@@H]1CN(C)CC1CCCCC1`, the inhibition was 6.87% (inactive).
`Cc1noc(C)c1NC(=O)N[C@H]1C=C[C@@H](CC(=O)Nc2ccccc2)O[C@H]1CO`: the inhibition is 1.42% (inactive).
Consider `O=C(NC(c1ccc(Cl)cc1)c1cnccn1)C1CCN(Cc2ccc(Cl)cc2)CC1` (stereo not given), for which the inhibition is 18.2% (active).
As to `CC(C)CC#Cc1ccc2c(c1)O[C@@H](CN(C)C(=O)c1ccccc1F)[C@H](C)CN([C@H](C)CO)S2(=O)=O`, the inhibition was 6.8% (inactive).
Take `C[C@@H]1CN([C@H](C)CO)C(=O)c2cc(NC(=O)Nc3ccc4c(c3)OCO4)ccc2O[C@@H](C)CCCCO[C@@H]1CN(C)Cc1ccc2c(c1)OCO2`: the inhibition was 15.3% (active).
Consider `COc1ccc(S(=O)(=O)Nc2ccc3c(c2)C(=O)N([C@@H](C)CO)C[C@H](C)[C@H](CN(C)S(=O)(=O)c2ccc(F)cc2)OCCCC[C@@H](C)O3)cc1`, for which the inhibition was 11.3% (inactive).
The figure for `C[C@@H]1CN([C@H](C)CO)C(=O)c2cc(NS(=O)(=O)c3ccc(F)cc3)ccc2O[C@H]1CN(C)Cc1ccncc1` is -0.686% (inactive); for `COc1ccccc1-c1nnc(NC(=O)c2cccc(N3C(=O)CCC3=O)c2)o1` it is 1.38% (inactive).
Take `CC(Oc1ccc(F)cc1F)C(=O)/C=C/N(C)C` (stereo not given): the inhibition was 38.2% (active).
Take `C=C[C@H](OC)[C@@H](O)c1ccc(OC)c(O)c1`: the inhibition was -1.66% (inactive).
The figure for `C[C@@H]1CN([C@@H](C)CO)C(=O)Cc2cc(NC(=O)Nc3ccc4c(c3)OCO4)ccc2O[C@@H]1CN(C)CC1CCCCC1` is 18.8% (active).
Turning to `CCN(CCn1cccn1)C(=O)CC1C(=O)NCCN1Cc1cccc(OC)c1OC` (stereo not given), the inhibition is 16.5% (active).
As to `COc1ccc(NC(=O)N(C)C[C@@H]2OCCCC[C@H](C)Oc3ccc(NS(=O)(=O)c4cccs4)cc3C(=O)N([C@@H](C)CO)C[C@@H]2C)cc1`, the inhibition is -0.093% (inactive).
As to `COc1ccc(Cl)cc1NC(=O)CN(C)Cc1ccc(OC)c(OC)c1`, the inhibition was -4.51% (inactive).
The figure for `CN(C(=O)CSc1nncc2ccccc12)C1CCCCC1` is 1.3% (inactive); for `Cc1ccc(NS(=O)(=O)c2ccc(N/N=C/c3ccccc3OCC(=O)O)c([N+](=O)[O-])c2)c(C)c1` it is -2.15% (inactive); for `Cc1ccc(S(=O)(=O)N(C)C[C@@H]2OCCCC[C@@H](C)Oc3ccc(NS(=O)(=O)c4ccccc4)cc3C(=O)N([C@H](C)CO)C[C@@H]2C)cc1` it is 15% (inactive).
The figure for `CCNC(=O)c1cc2c(c(-c3cccc(C4=CCCC4)c3)n1)[C@H](CCO)N([S@@](=O)C(C)(C)C)C2` is 13.7% (inactive); for `CO[C@H]1CN(C)C(=O)c2ccc(NC(=O)Nc3ccc(Cl)cc3)cc2OC[C@H](C)N(C(=O)Nc2c(C)noc2C)C[C@@H]1C` it is -0.008% (inactive); for `O=C(c1cccs1)N(Cc1cc2ccccc2[nH]c1=O)CC1CCCO1` (stereo not given) it is 0.632% (inactive).
For `COc1ccc(OC)c(CN2CCN(C(=O)CNC(=O)c3cc(C)cc(C)c3)CC2)c1`, the inhibition is -1.91% (inactive).
Take `Cc1cccc(OCC(=O)Nc2ccccc2F)c1`: the inhibition is -2.03% (inactive).
The figure for `C[C@H](CO)N1C[C@H](C)[C@H](CN(C)Cc2ccc(C(=O)Nc3ccccc3N)cc2)Oc2c(NC(=O)Nc3ccccc3)cccc2C1=O` is -0.83% (inactive); for `C[C@H]1CCCCO[C@@H](CN(C)Cc2ccc3c(c2)OCO3)[C@@H](C)CN([C@@H](C)CO)C(=O)c2cc(NC(=O)Nc3ccc(F)cc3)ccc2O1` it is 1.57% (inactive).
With `COc1ccc(-c2nc(N)ncc2-c2ccc(Cl)cc2)c(O)c1`, the inhibition is -4.03% (inactive).
For `CCC(=O)N1C[C@@H](C)[C@H](OC)CN(C)C(=O)c2cc(NC(=O)NC3CCCC3)ccc2OC[C@H]1C`, the inhibition was 3.98% (inactive).
Consider `CCNC(=O)C[C@H]1CC[C@@H]2[C@H](COC[C@H](O)CN2C(=O)Nc2c(C)noc2C)O1`, for which the inhibition is -2.07% (inactive).
`COc1ccc(CN(C)C[C@H]2Oc3c(NS(=O)(=O)c4ccc(Cl)cc4)cccc3C(=O)N([C@H](C)CO)C[C@@H]2C)cc1`: the inhibition is -1.84% (inactive).
The figure for `Cc1ccc(SCCC(=O)NC(C(C)C)C(C)C)cc1` is 15.4% (active); for `COCCNc1nc(NCc2ccc(NC(C)=O)cc2)c2sccc2n1` it is 16.4% (active).
To `COc1ccccc1CNC(=O)C[C@H]1C[C@@H]2c3cc(NC(=O)Nc4ccccc4F)ccc3O[C@@H]2[C@H](CO)O1` belongs -5.72% (inactive); to `CN1C(=O)c2cc(NS(=O)(=O)c3ccc(Cl)cc3)ccc2OC[C@@H]2O[C@H](CC(=O)O)CC[C@@H]21`, -0.474% (inactive).
On to `C[C@H](CO)N1C[C@H](C)[C@@H](CN(C)S(=O)(=O)c2ccccc2)Oc2ccc(NC(=O)Nc3ccc(F)cc3)cc2CC1=O`, for which the inhibition is 3.49% (inactive).
Regarding `N#C[C@H]1[C@@H](c2ccccc2C2=CCCCC2)[C@H](CO)N1C(=O)c1ccccn1`, the inhibition was 2.41% (inactive).
The figure for `CO/N=C(\C(=O)N[C@@H]1C(=O)N2C(C(=O)O)=C(COC(C)=O)CS[C@H]12)c1csc(N)n1` (stereo in doubt) is -2.03% (inactive) and -4% (inactive) and 22.2% (active).
On to `CCC(=O)Nc1ccc2c(c1)C(=O)N(C)[C@H]1CC[C@H](CC(=O)NCCOC)O[C@@H]1CO2`, for which the inhibition is 2.38% (inactive).
For the compound `CN(C)CCCCCN(C)Cc1cc2ccccc2o1`, the inhibition is 36.8% (active).
With `C[C@@H]1CCCCO[C@@H](CN(C)S(C)(=O)=O)[C@H](C)CN([C@@H](C)CO)C(=O)c2cc(NS(=O)(=O)c3cccs3)ccc2O1`, the inhibition is -3.17% (inactive).
To `CC(C)NC(=O)Nc1cccc2c1O[C@H](CN(C)S(=O)(=O)c1cccs1)[C@@H](C)CN([C@H](C)CO)C2=O` belongs 23.7% (active); to `CCN(CC(=O)Nc1ccc2c(c1)OCO2)S(=O)(=O)c1ccccc1`, -11.2% (inactive).
For the compound `COCC(=O)N1C[C@@H](C)[C@H](OC)CN(C)C(=O)c2cc(NC(=O)c3cc(C)on3)ccc2OC[C@@H]1C`, the inhibition is -4.63% (inactive).
To `C[C@@H]1CN([C@@H](C)CO)C(=O)c2cc(/C=C/c3ccccc3)cnc2O[C@H]1CN(C)C(=O)Nc1ccc(C(F)(F)F)cc1` belongs 8.54% (inactive).
For the compound `Cc1ccc(C(=O)N/C(=C\c2ccc(F)cc2)C(=O)NCCN2CCOCC2)cc1`, the inhibition is -1.92% (inactive).
For `COC(=O)C[C@H]1CC[C@H]2[C@@H](COc3ccc(NC(=O)C4CC4)cc3C(=O)N2C)O1`, the inhibition was 4.29% (inactive).
Turning to `CO[C@@H]1CN(C)C(=O)c2cc(NC(=O)c3cnccn3)ccc2OC[C@@H](C)N(C(=O)C2CC2)C[C@@H]1C`, the inhibition was 2.16% (inactive).
Take `C[C@@H]1CN([C@@H](C)CO)C(=O)c2cc(NC(=O)C3CC3)ccc2O[C@H]1CN(C)C`: the inhibition was 41.9% (active) and -3.15% (inactive).
On to `COc1ccc2c3c(n(C)c2c1)[C@H](CO)N(C)CC31CN(S(=O)(=O)c2cccc(C)c2)C1`, for which the inhibition is 4.2% (inactive).
As for `Cc1ccc(S(=O)(=O)Nc2ccc3c(c2)C(=O)N([C@@H](C)CO)C[C@@H](C)[C@H](CN(C)Cc2ccc(Cl)c(Cl)c2)OCCCC[C@@H](C)O3)cc1`, the inhibition was 17.4% (active).
On to `CCCN1[C@@H]2c3ccc(C4=CCCC4)c(=O)n3C[C@@H]2[C@@H](CO)[C@@H]1C(=O)NCc1ccccn1`, for which the inhibition was -0.978% (inactive).
As to `Cc1ccccc1NC(=O)CSC(=O)c1ccccc1`, the inhibition was -2.14% (inactive).
Take `Cc1ccc(C)c(NC(=O)c2ccc3nccnc3c2)c1`: the inhibition was 0.033% (inactive).
To `O=C(CN1CCOCC1)N1CCCCN2[C@H](C1)[C@H](c1ccc(-c3ccccc3F)cc1)[C@@H]2CO` belongs 22.6% (active); to `COc1ccccc1CN(C)C(=O)c1cc2ccccc2o1`, -1.39% (inactive); to `COc1ccc(S(=O)(=O)Nc2ccc3c(c2)C(=O)N([C@@H](C)CO)C[C@H](C)[C@@H](CN(C)S(=O)(=O)c2ccc(F)cc2)OCCCC[C@H](C)O3)cc1`, 3.5% (inactive).
As to `C[C@@H](O)C#Cc1cnc2c(c1)C(=O)N([C@@H](C)CO)C[C@H](C)[C@H](CN(C)C(=O)c1ccccc1F)O2`, the inhibition is 2.03% (inactive).
The figure for `C[C@H]1CN([C@@H](C)CO)S(=O)(=O)c2ccc(C#CCN(C)C)cc2O[C@@H]1CN(C)Cc1ccc(F)cc1` is -1.1% (inactive); for `O=C(Cc1cccnc1)N[C@H]1CC[C@H](CCn2cc(-c3ccccc3F)nn2)O[C@H]1CO` it is -1.27% (inactive).
